GSH fluor – GSH bead compound fluorescence profile; fluorescence (KMESF) at 10 µM; GSH beads flow cytometry, compound fluorescence 488/530 nm; active compounds read high; AID 1776; 190,000 compounds, 0.25% hits; in the data active means fluorescence above about 89;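 further: glutathione beads carrying GST-tagged Bcl family fusion proteins plus one bare bead set; values are compound well signal with DMSO vehicle wells as background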
RGS8-Gao reg – regulators of human RGS8-Galphao interaction; P09471; multiplexed bead flow cytometry, RGS8-Galphao binding; actives lie on both sides; response (percent of control binding), % at 10 µM; 220,000 compounds, 0.34% hits; AID 1423; in the data active means response below about 60% or above about 140%; inactive means in between;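 further: Galphao activated as the GDP aluminium fluoride complex binding bead-coupled RGS8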
Target sequence (P09471 whole entry, looked up): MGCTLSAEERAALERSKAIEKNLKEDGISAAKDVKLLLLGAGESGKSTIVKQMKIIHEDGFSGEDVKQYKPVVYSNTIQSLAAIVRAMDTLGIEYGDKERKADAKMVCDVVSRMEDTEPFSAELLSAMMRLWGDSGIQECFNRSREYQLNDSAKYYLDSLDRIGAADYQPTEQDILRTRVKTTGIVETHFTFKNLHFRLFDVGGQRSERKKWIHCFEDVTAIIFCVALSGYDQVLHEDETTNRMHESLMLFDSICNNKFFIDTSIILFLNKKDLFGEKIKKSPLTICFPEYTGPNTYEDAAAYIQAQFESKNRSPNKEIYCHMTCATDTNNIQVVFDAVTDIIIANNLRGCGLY
RGS7-Gao reg – regulators of human RGS7-Galphao interaction; P09471; Multiplexed bead flow cytometry, RGS7-Galphao binding; actives lie on both sides; binding response (% of control), % at 10 µM; 220,000 compounds, 0.35% hits; in the data active means binding response below about 49% or above about 150%; inconclusive means no clear call, values can overlap the other calls; inactive means in between;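 further: fluorescent Galphao held in activated GDP-AlF4 state binding bead-coupled RGS7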
RGS4-Gao reg – human RGS4-Galphao interaction regulation | AID 1415 | binding response (% of control), % at 10 µM | Multiplexed bead flow cytometry, RGS4-Galphao binding; actives lie on both sides | 220,000 compounds, 0.33% hits | P09471; in the data active means binding response below about 49% or above about 150%; inactive means in between;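 further: fluorescent Galphao activated with aluminum fluoride binding bead-coupled RGS4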
Avidin bead fluor – compound fluoresces at 488/530 nm on avidin beads | fluorescence (KMESF) at 10 µM | AID 1775 | 220,000 compounds, 0.38% hits | compound fluorescence 488/530 nm, flow cytometry; active compounds read high; in the data active means fluorescence above about 47
RGS16-Gao – RGS16-Galphao interaction regulator (human). bead-based flow cytometry RGS16-Galphao binding, fluorescence; actives lie on both sides. binding response (% of control), % at 10 µM. 220,000 compounds, 0.38% hits. AID 1441;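 further: Galphao activated by GDP with aluminum fluoride before binding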
Target sequence (O15492 whole entry, looked up): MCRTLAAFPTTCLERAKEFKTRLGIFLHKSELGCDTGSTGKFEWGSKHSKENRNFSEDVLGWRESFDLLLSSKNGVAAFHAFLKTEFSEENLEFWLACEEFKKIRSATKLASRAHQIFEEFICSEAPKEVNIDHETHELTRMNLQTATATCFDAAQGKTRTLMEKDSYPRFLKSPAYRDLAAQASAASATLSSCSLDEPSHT
Target sequence (P09471 whole entry, looked up): as the sequence (P09471 whole entry, looked up) above
RGS-Gao – RGS4-Galphao interaction regulator (human). shares compounds with RGS16-Gao. multiplexed bead flow cytometry, RGS–Galpha-o binding. RGS4–Galpha-o binding response, % at 10 µM. 1,600 compounds, 99% hits. AID 1504;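 further: fluorescently labeled Galpha-o bound to GDP with aluminium fluoride binding biotinylated RGS beads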
Biotin-avidin – counter-screen: compounds disrupting biotin binding to avidin beads | inhibition, % at 10 µM | streptavidin beads, fluorescein-biotin binding, flow cytometry | shares compounds with RGS16-Gao | 1,700 tested, under 10 active;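 active means inhibition above 50%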;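 further: median green fluorescence of gated singlet beads compared with DMSO control wells; 0% = DMSO wells and 100% = complete loss of bead fluorescence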
RGS8-Gao confirm – confirmation of regulators of human RGS8-Galphao interaction; binding response (% of control), % at 10 µM; AID 1836; shares compounds with RGS16-Gao; bead-based flow cytometry RGS8-Galphao binding, fluorescence; actives lie on both sides; 1,700 compounds, 3% hits; in the data active means binding response below about 72% or above about 130%; inactive means in between;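 further: Galphao activated as GDP AlF4 complex before binding bead RGS8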
RGS7-Gao single – RGS7-Galphao interaction regulation, single point confirmation. 1,700 compounds, 7.8% hits. shares compounds with RGS16-Gao. response (percent of control binding), % at 10 µM. bead-based flow cytometry RGS7-Galphao binding; actives lie on both sides; in the data active means response below about 75% or above about 130%; inactive means in between;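 further: fluorescent Galphao activated with GDP and aluminum fluoride binding bead-coupled RGS7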
RGS16-Gao conf – RGS16-Galphao interaction regulation, single point confirmation; shares compounds with RGS16-Gao; bead-based flow cytometry, RGS16-Galphao binding; actives lie on both sides; response (% of control binding), % at 10 µM; 1,700 compounds, 4% hits; AID 1838; in the data active means response below about 74% or above about 130%; inactive means in between;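 further: Galphao activated as the GDP aluminium fluoride complex binding bead-coupled RGS16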
RGS4-Gao confirm – RGS4-Galphao interaction regulation, single point confirmation. 1,700 compounds, 4% hits. AID 1840. shares compounds with RGS16-Gao. binding response (% of control), % at 10 µM. RGS4-Galphao binding, multiplexed bead flow cytometry; actives lie on both sides; in the data active means binding response below about 74% or above about 130%; inactive means in between
RGS19-Gao conf – RGS19-Galphao interaction regulation, single point confirmation; shares compounds with RGS16-Gao; 1,700 compounds, 5% hits; bead-based flow cytometry RGS19-Galphao binding; actives lie on both sides; AID 1841; response (percent of control binding), % at 10 µM; in the data active means response below about 50% or above about 160%; inactive means in between;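 further: 100% = no compound control and 0% = blank background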
* = called active by the depositor; [ ] = remark or other dose. An excerpt weighted towards active compounds, which were near 1.2% of everything screened. Unless noted, how the calls were made is not given here.

How did Cc1cc(C)cc(N(CC(=O)NCc2ccco2)C(=O)CCC(=O)Nc2ccccn2)c1 do in these assays?
GSH fluor: 24; RGS8-Gao reg: 100.2; RGS7-Gao reg: 100.9; RGS4-Gao reg: 100.3; Avidin bead fluor: 33; RGS16-Gao: 102.0

How did CCN1C(=O)C(CC(=O)Nc2ccc(OC)cc2)N(Cc2ccco2)C1=S (stereo not given) do in these assays?
GSH fluor: 22; RGS8-Gao reg: 142.9*[activator]; RGS7-Gao reg: 104.9; RGS4-Gao reg: 115.5; Avidin bead fluor: 11; RGS16-Gao: 307.6; RGS-Gao: 115.5*; Biotin-avidin: -0.9; RGS8-Gao confirm: 99.1; RGS7-Gao single: 89.6; RGS16-Gao conf: 96.2; RGS4-Gao confirm: 95.7; RGS19-Gao conf: 77.1

Results for CC(C)=NNC1=NC(C)(C)Cc2ccccc21 ?
RGS8-Gao reg: 103.2; RGS7-Gao reg: inconclusive; RGS4-Gao reg: 93.4; Avidin bead fluor: 5; RGS16-Gao: 102.0

What do the screens show for `CN(C)S(=O)(=O)c1cccc(-n2sc3ccccc3c2=O)c1`?
GSH fluor: 9; RGS8-Gao reg: 55.3*; RGS7-Gao reg: inconclusive; RGS4-Gao reg: 93.4; Avidin bead fluor: 4; RGS16-Gao: 17.1*; RGS-Gao: 93.4*

How did O=C(Cc1ccc(Br)cc1)OCC(=O)c1ccc2c(c1)OCCO2 do in these assays?
GSH fluor: 23; RGS8-Gao reg: 53.5*; RGS7-Gao reg: 41.6*; RGS4-Gao reg: 47.1*; Avidin bead fluor: 2; RGS16-Gao: 38.9; Biotin-avidin: -0.1; RGS8-Gao confirm: 100.7; RGS7-Gao single: 93.5; RGS16-Gao conf: 97.0; RGS4-Gao confirm: 98.0; RGS19-Gao conf: 91.7

What do the screens show for `O=C(/C=C/c1ccc2c(c1)OCO2)Nc1nc(-c2ccc(F)cc2)cs1`?
GSH fluor: 12; RGS8-Gao reg: 118.5; RGS7-Gao reg: 101.8; RGS4-Gao reg: 82.0; Avidin bead fluor: 7; RGS16-Gao: 183.5*[activator]; RGS-Gao: 82.0*; Biotin-avidin: 1.2; RGS8-Gao confirm: 102.4; RGS7-Gao single: 104.0; RGS16-Gao conf: 100.6; RGS4-Gao confirm: 98.3; RGS19-Gao conf: 88.5

How did COc1ccc(CNCC(O)(c2ccc(F)cc2)c2ccc(F)cc2)cc1 do in these assays?
GSH fluor: 16; RGS8-Gao reg: 102.3; RGS7-Gao reg: 101.8; RGS4-Gao reg: 99.2; Avidin bead fluor: 11; RGS16-Gao: 97.7

How did O=C(CSc1ncn[nH]1)c1cc2ccccc2o1 do in these assays?
GSH fluor: 22; RGS8-Gao reg: 111.9; RGS7-Gao reg: 243.0*[activator]; RGS4-Gao reg: 265.4*[activator]; Avidin bead fluor: 33; RGS16-Gao: 219.4*[activator]; Biotin-avidin: -0.7; RGS8-Gao confirm: 98.2; RGS7-Gao single: 99.9; RGS16-Gao conf: 96.1; RGS4-Gao confirm: 96.0; RGS19-Gao conf: 70.2

How did Cc1ccc(NS(=O)(=O)c2ccc(OCC(N)=O)cc2)cc1 do in these assays?
GSH fluor: 13; RGS8-Gao reg: 101.7; RGS7-Gao reg: 97.7; RGS4-Gao reg: 98.7; Avidin bead fluor: 10; RGS16-Gao: 101.5

Results for CC1=C(C(=O)OC(C)C)C(c2cccc(F)c2)N2C(=O)C(C)SC2=N1 (stereo not given) ?
GSH fluor: 20; Biotin-avidin: 0.4; RGS8-Gao confirm: 101.2; RGS7-Gao single: 98.4; RGS16-Gao conf: 98.9; RGS4-Gao confirm: 99.8; RGS19-Gao conf: 89.7

How did Cc1nc2c3ccccc3nc(NNC(=O)CCC(=O)NC(C)C)n2n1 do in these assays?
GSH fluor: 13; RGS8-Gao reg: 71.1; RGS7-Gao reg: 83.0; RGS4-Gao reg: 89.1; Avidin bead fluor: 5; RGS16-Gao: 4.1*; RGS-Gao: 89.1*; Biotin-avidin: 1.0; RGS8-Gao confirm: 101.1; RGS7-Gao single: 96.7; RGS16-Gao conf: 98.8; RGS4-Gao confirm: 97.5; RGS19-Gao conf: 96.9

How did COc1ccc2cc(C(=O)C3CCCN(C(=O)CCc4cnn(C)c4)C3)ccc2c1 (stereo not given) do in these assays?
GSH fluor: 17; RGS8-Gao reg: 104.6; RGS7-Gao reg: 103.5; RGS4-Gao reg: 100.6; Avidin bead fluor: 6; RGS16-Gao: 104.7

Results for O=C(c1cccnc1Nc1ccc2c(c1)CCC2)N1CCOCC1 ?
GSH fluor: 16; RGS8-Gao reg: 8.5*; RGS7-Gao reg: -1.2*; RGS4-Gao reg: -3.1*; Avidin bead fluor: -3; RGS16-Gao: -1.9*; Biotin-avidin: -1.6; RGS8-Gao confirm: 101.2; RGS7-Gao single: 96.5; RGS16-Gao conf: 101.6; RGS4-Gao confirm: 101.4; RGS19-Gao conf: 101.3

How did CC1=C(C(=O)Nc2ccc(C)cc2)C(c2cccs2)NC(=S)N1 (stereo not given) do in these assays?
GSH fluor: 15; RGS8-Gao reg: 67.4; RGS7-Gao reg: 46.1*; RGS4-Gao reg: 53.6; Avidin bead fluor: 7; RGS16-Gao: 48.9; RGS-Gao: 53.6*; Biotin-avidin: -2.1; RGS8-Gao confirm: 109.8; RGS7-Gao single: 105.0; RGS16-Gao conf: 111.9; RGS4-Gao confirm: 104.4; RGS19-Gao conf: 118.2

How did Cc1oc2ccc(O)c(CN(C)C)c2c1C(=O)c1ccccc1 do in these assays?
GSH fluor: 12; RGS8-Gao reg: 152.9*[activator]; RGS7-Gao reg: 122.0; RGS4-Gao reg: 123.2; Avidin bead fluor: 16; RGS16-Gao: 274.6; RGS-Gao: 123.2*; Biotin-avidin: 1.2; RGS8-Gao confirm: 100.5; RGS7-Gao single: 100.0; RGS16-Gao conf: 97.7; RGS4-Gao confirm: 97.2; RGS19-Gao conf: 108.5

Assay outcomes deposited in PubChem BioAssay by NMMLSC.
